SW480 rerep: A quantitative high throughput screen for small molecules that induce DNA re-replication in SW480 colon adenocarcinoma cells; SW480 DNA re-replication, Hoechst DNA content imaging, 48 h; Potency, µM (series often up to 46.1 µM), actives largely listed as activators; 340,000 compounds, 1.8% hits; AID 624297, 2012; also: nearly all actives have a fitted effect of over 55% in size
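Cells (250 per well) received 23 nL compound or DMSO by pin tool and were kept 48 hr at 37 C, 5% CO2. Nuclei were then stained with Hoechst for 40 min and scanned for DNA content.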
KB-3-1 tox: qHTS assay for MDR1-selective chemotherapeutics: Primary screen using the parental adenocarcinoma cell KB-3-1; KB-3-1 viability, CellTiter-Glo ATP luminescence, 72 h; Potency, µM (top dose mostly 46.1 µM), actives largely listed as cytotoxic; 400,000 compounds, 1.4% hits; also: nearly all actives have a fitted effect of over 60% in size
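Cells are dispensed, compounds pinned in, plates held at 37 °C for 72 h, then CellTiter-Glo is added and luminescence read after 10 minutes. Cell line: parental KB-3-1 in phenol-red-free DMEM, 10% FBS.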
HT1080 IDH1KD tx: qHTS for induction of synthetic lethality in tumor cells producing 2HG: qHTS for the HT-1080-IDH1KD cell line; HT-1080 IDH1 knockdown viability, ATP luminescence, 48 h; Potency, µM (doses to about 46.1 µM), hits mostly cytotoxic; 360,000 compounds, 2% hits
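Viability of IDH1-knockdown HT-1080 fibrosarcoma cells was assessed by CellTiter-Glo after 48 h at 37 °C with titrated compound; concentration-effect curves were classified by fit quality and response size.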
MCF10A rereplic: A quantitative high throughput screen for small molecules that induce DNA re-replication in MCF 10a normal breast cells. MCF 10A DNA re-replication, Hoechst nuclear intensity, 48 h. Potency, µM (doses to about 46.1 µM), most hits filed as activators. 350,000 compounds, 2.9% hits; also: nearly all actives have a fitted effect of over 50% in size
KB-V1 cytotox: qHTS assay for MDR1-selective chemotherapeutics: Primary screen using the drug-selected MDR subline cells KB-V1 | Potency, µM (top dose mostly 46.1 µM), most hits filed as cytotoxic | KB-V1 MDR cells viability, CellTiter-Glo, 72 h | 400,000 compounds, 3.4% hits; also: nearly all actives have a fitted effect of over 60% in size
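In this primary screen, KB-V1 cells overexpressing P-gp are incubated with library compounds (lowest to highest concentration) for 72 h at 37 degrees C before a luminescent ATP viability read.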
HT1080NT lethal: qHTS for induction of synthetic lethality in tumor cells producing 2HG: qHTS for the HT-1080-NT fibrosarcoma cell line; AID 686970, 2013; HT-1080-NT fibrosarcoma viability, CellTiter-Glo ATP luminescence, 48 h; Potency, µM (top dose mostly 46.1 µM), most hits filed as cytotoxic; 360,000 compounds, 1.6% hits;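 also: NT is the 2HG producing partner of a matched IDH1 knockdown line; nearly all actives have a fitted effect of over 55% in size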
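Fibrosarcoma NT cells, 750 per well in 5% FBS RPMI, were exposed to compound for 48 hours. Viability: CellTiter-Glo luminescence.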
Large screens that a line does not name were inactive. The list is not random: actives were taken first. Their share in the collection is about 8%. Calls follow the shape of the dose curve; as a rule, active = well fitted curve in the direction sought with a large enough effect; inconclusive = small, poorly fitted or top-dose-only effect, or another doubt; inactive = no such curve, though single readings can be large; an effect the other way counts as inactive or inconclusive.

COc1cc(CC(=O)OCC(=O)c2ccc3c(c2)OCCO3)cc(OC)c1OC	SW480 rerep 3.26µM, KB-3-1 tox 1.03µM, HT1080 IDH1KD tx 1.46µM, MCF10A rereplic 1.3µM, KB-V1 cytotox 0.731µM, HT1080NT lethal 1.64µM
N#C/C(=N/Nc1ccccc1F)C(=N)N1CCOCC1	none
Oc1oc(-c2ccccc2)nc1/C=N/c1nccs1	KB-V1 cytotox inconclusive
O=C(CN1CCN(CC(=O)c2ccccc2)CC1)c1ccccc1	KB-3-1 tox inconclusive
N/C(=N\OC(=O)CCCCCN1C(=O)c2ccccc2C1=O)c1ccccc1	none
O=C(Oc1ccc(=O)n(-c2ccccc2)n1)c1ccc(Cl)cc1	none
CCOc1ccccc1NC(=O)C1CCCCN1S(=O)(=O)c1ccccc1 (stereo unspecified)	KB-3-1 tox inconclusive, KB-V1 cytotox 8.2µM
CCCCCCCCCCCCCCCC[n+]1cccc2ccccc21	SW480 rerep inconclusive, KB-3-1 tox inconclusive, HT1080 IDH1KD tx 8.2µM, MCF10A rereplic 18µM, KB-V1 cytotox 23µM, HT1080NT lethal 6.5µM
Cc1cccc(NS(=O)(=O)c2ccc(-c3cnc(C4CC4)o3)cc2)c1C	SW480 rerep inconclusive, KB-3-1 tox 0.18µM, HT1080 IDH1KD tx inconclusive, MCF10A rereplic inconclusive, KB-V1 cytotox inconclusive, HT1080NT lethal inconclusive
COc1ccccc1OCCNC(=O)C1CC(=O)N(c2ccccc2OC)C1 (stereo unspecified)	KB-V1 cytotox inconclusive
O=S(=O)(c1ccc(Cl)cc1)c1snnc1-c1ccccc1	SW480 rerep inconclusive, KB-3-1 tox 5.8µM, HT1080 IDH1KD tx 7.3µM, MCF10A rereplic inconclusive, KB-V1 cytotox inconclusive, HT1080NT lethal 12µM
CCC1(c2ccccc2)SC(=O)NC1=O (stereo unspecified)	none
O=C(NCC(c1cccs1)N1CCOCC1)c1ccc(Cl)nc1 (stereo unspecified)	SW480 rerep inconclusive, KB-3-1 tox inconclusive, HT1080 IDH1KD tx inconclusive, MCF10A rereplic 18µM, KB-V1 cytotox inconclusive, HT1080NT lethal inconclusive
O=[N+]([O-])c1cccc(-c2nnnn2-c2cccc(F)c2)c1	none
COc1ccc(/C=C/C(=O)N(CCC(N)=O)c2ccccc2)cc1S(=O)(=O)N1CCOCC1	SW480 rerep 4.6µM
Cc1ccc(NC(=O)c2ccc(Cl)cc2[N+](=O)[O-])nc1	SW480 rerep 3.66µM, KB-3-1 tox 5.8µM, HT1080 IDH1KD tx 4.61µM, MCF10A rereplic inconclusive, KB-V1 cytotox inconclusive, HT1080NT lethal 5.8µM
COc1ccc(C(=O)/C=C2/C(=O)Nc3ccccc32)c(OC)c1	SW480 rerep inconclusive, KB-3-1 tox inconclusive, HT1080 IDH1KD tx 23µM, MCF10A rereplic 23µM, KB-V1 cytotox inconclusive, HT1080NT lethal 18µM
COc1cccc(CN2CCN(C(=O)c3cc(-c4cccnc4)nc4ccc(C)cc34)CC2)c1	KB-V1 cytotox 23µM
Cc1c(NC(=O)CN2C(=O)NC(C)(c3ccc(OC(F)F)cc3)C2=O)c(=O)n(-c2ccccc2)n1C (stereo unspecified)	none
COC(=O)c1cn(C(=O)c2ccccc2Cl)c2ccccc12	KB-3-1 tox inconclusive, HT1080 IDH1KD tx inconclusive, MCF10A rereplic inconclusive
CCCN(CCC)S(=O)(=O)c1ccc(C(=O)Nc2c(C)n(C)n(-c3ccccc3)c2=O)cc1	none
O=[N+]([O-])c1nn(-c2ccccc2)n(O)c1=NC1CCN(Cc2ccccc2)CC1	SW480 rerep 10µM, MCF10A rereplic inconclusive, KB-V1 cytotox inconclusive
COc1ccc(NC(=O)c2cc(-c3ccccn3)nc3c(C)cc(C)cc23)c(C)c1	SW480 rerep inconclusive, MCF10A rereplic 10µM (no result: KB-3-1 tox, KB-V1 cytotox)
O=C(Nc1cccc(S(=O)(=O)NC2=NCCCCC2)c1)c1cc(-c2ccccc2Cl)nc2ccccc12	MCF10A rereplic inconclusive
CCOc1cc(C2C3=C(CCCC3=O)Nc3ccc4ncccc4c32)ccc1O (stereo unspecified)	SW480 rerep 18µM, KB-3-1 tox 13µM, HT1080 IDH1KD tx inconclusive, MCF10A rereplic inconclusive, HT1080NT lethal inconclusive
CCCCCCCCNC(=O)CCNC(=O)c1ccc(C(C)(C)C)cc1	MCF10A rereplic inconclusive, KB-V1 cytotox 13µM
Cc1ccc(S(=O)(=O)Oc2ccccc2-c2ccccc2)cc1	SW480 rerep 12µM, KB-3-1 tox inconclusive, HT1080 IDH1KD tx 16µM, MCF10A rereplic 12µM, KB-V1 cytotox inconclusive, HT1080NT lethal inconclusive
COc1ccc(C(C(=O)NC2CCCC2)N(C(=O)c2snc(-c3ccc(F)cc3)c2N)c2ccccc2)cc1 (stereo unspecified)	none
CC(C)(C)NC(=O)C(c1ccncc1)N(C(=O)c1csnn1)c1ccccc1 (stereo unspecified)	none
COc1ccc(Cl)cc1NC(=O)CN(C)C(=O)c1ccc(-n2nc(C)cc2C)cc1	none
COc1ccc(CCNc2cc(-c3ccccc3)nc3ncnn23)cc1	KB-3-1 tox inconclusive, KB-V1 cytotox 2.6µM
Cc1ccc(-c2c(C)n3c4c(=O)n(C)c(=O)n(C)c4nc3n2CCO)cc1	KB-3-1 tox 2.1µM (no result: SW480 rerep, HT1080 IDH1KD tx, MCF10A rereplic, HT1080NT lethal)
COc1ccc(-n2c(N)c(C(=O)NCc3ccco3)c3nc4ccccc4nc32)c(OC)c1	SW480 rerep 2.1µM, MCF10A rereplic 7.1µM
COc1ccc(C2CC(=O)c3cnn(-c4nc(C)cc(C)n4)c3C2)cc1 (stereo unspecified)	SW480 rerep inconclusive, HT1080 IDH1KD tx inconclusive, MCF10A rereplic 0.82µM, KB-V1 cytotox inconclusive, HT1080NT lethal inconclusive
CC(C)CC(=O)Nc1nc2ccc(S(=O)(=O)N3CCOCC3)cc2s1	SW480 rerep 18µM, KB-3-1 tox inconclusive, HT1080 IDH1KD tx 18µM, MCF10A rereplic inconclusive, KB-V1 cytotox inconclusive, HT1080NT lethal 9.2µM
COc1cc(/C=C/C(=O)Nc2nnc(C(C)(C)C)s2)cc(OC)c1OC	KB-V1 cytotox inconclusive
COc1ccc(CCc2ccc3ccccc3n2)cc1	MCF10A rereplic 18µM
CCCC(=O)N(Cc1cc2ccccc2[nH]c1=O)c1ccccc1OC	HT1080NT lethal inconclusive
CCOC(=O)C(=O)/C(C#N)=C/Nc1ccccc1	KB-V1 cytotox inconclusive
Fc1ccc(Nc2nc(N3CCOCC3)nc(N3CCOCC3)n2)cc1Cl	SW480 rerep 18.4µM
COC(=O)c1c(NC(NC(=O)CC(C)C)C(Cl)(Cl)Cl)sc2c1CCC2 (stereo unspecified)	SW480 rerep inconclusive, KB-V1 cytotox 18.4µM
C/C=C/c1ccc(OCCCCN2CCN(CC)CC2)c(OC)c1	SW480 rerep 8.2µM
COC(=O)C1=C(C)N(Cc2ccc(C)cc2)C(=O)/C1=C\c1ccc(O)c(OC)c1	HT1080 IDH1KD tx inconclusive, MCF10A rereplic inconclusive, KB-V1 cytotox inconclusive, HT1080NT lethal inconclusive
COc1cc(O)c(C(CC(=O)N2CCN(c3ccccc3)CC2)c2cc(OC)c(OC)c(OC)c2)c(OC)c1 (stereo unspecified)	none
Cc1cc(NCCCn2ccnc2)n2nc(-c3ccc(Cl)cc3)cc2n1	none
Nc1nc(-c2ccccc2)cn1N	none
O=C(O/N=C\c1ccc(N2CCOCC2)c([N+](=O)[O-])c1)c1ccc(F)cc1	KB-V1 cytotox inconclusive
Cc1ccc2nc(-c3cccc(-c4nc5ccc(C)cc5o4)n3)oc2c1	none (no result: SW480 rerep, HT1080 IDH1KD tx, MCF10A rereplic, HT1080NT lethal)
Cc1c(CCC(=O)O)c(=O)oc2cc3occ(-c4ccc(Br)cc4)c3cc12	SW480 rerep inconclusive, MCF10A rereplic inconclusive
Cc1cc(=O)oc2cc(NC(=O)C(C)Oc3cccc(Cl)c3)ccc12 (stereo unspecified)	HT1080 IDH1KD tx inconclusive, MCF10A rereplic inconclusive, HT1080NT lethal 26µM

Screens as filed in PubChem.
